Laboratory results: PubChem BioAssay AID652054 (National Center for Advancing Translational Sciences (NCATS), 2013)
“And” between values parts separate entries of the source, which are not always exact repeats. Equal entries are not always repeated. The campaign covered roughly 360,000 compounds. About 9,100 (2.5%) were called active. Inconclusive results (about 4%) are left out. Rule as the data show it: active = max response below about -50%; inconclusive = no clear call, values can overlap the other calls; inactive = above that. Shown is part of a subset that was picked to be rich in actives.

What follows are molecules tested against D(3) dopamine receptor (Homo sapiens) (UniProt P35462) (assay: qHTS of D3 Dopamine Receptor Antagonist: qHTS). Settings: D3R cells, DiscoveRx beta-arrestin luminescence, antagonist mode; stronger effect = lower value.
Procedure, shortened: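 Cells plated overnight at 1500 cells/well, then exposed to library compounds with dopamine controls for 90 minutes at 37 degrees C. DiscoveRx reagent added for 30–60 minutes at room temperature; luminescence read, quantitative HTS format.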
% is scaled to controls: 0 for no effect and ±100 for the full control effect.

Chain of D(3) dopamine receptor (Homo sapiens) (P35462 whole entry, looked up): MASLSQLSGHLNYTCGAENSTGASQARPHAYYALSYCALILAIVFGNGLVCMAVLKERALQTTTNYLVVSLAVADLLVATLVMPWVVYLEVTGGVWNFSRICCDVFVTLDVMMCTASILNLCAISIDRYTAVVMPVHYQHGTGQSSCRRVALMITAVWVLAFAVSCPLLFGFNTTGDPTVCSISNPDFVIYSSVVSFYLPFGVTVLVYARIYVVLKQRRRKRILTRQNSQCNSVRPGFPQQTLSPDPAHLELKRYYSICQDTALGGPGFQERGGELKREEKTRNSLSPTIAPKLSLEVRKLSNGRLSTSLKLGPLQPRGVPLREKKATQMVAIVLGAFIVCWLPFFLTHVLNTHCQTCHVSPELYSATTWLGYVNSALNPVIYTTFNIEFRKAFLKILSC

| SMILES | max response, negative = inhibition |
| --- | --- |
| CN1CCN(c2ccc([N+](=O)[O-])c(Sc3nc4ccccc4[nH]3)c2)CC1 | -91.8% (active) |
| O=C(NC(c1ccc(-c2ccccc2)cc1)c1cnccn1)C1CCN(CCOc2ccc(Cl)cc2Cl)CC1 (centres undefined) | -24.7% (inactive) |
| CC1(C(=O)NCc2ccco2)Cc2c(-c3ccc4c(c3)OCO4)ccnc2O1 (centres undefined) | 5.33% (inactive) |
| CC1(C(=O)NCc2cccc3ccccc23)CCN1Cc1ccc(-c2ccccc2)o1 (centres undefined) | 34.9% (inactive) |
| COc1ccc(OC)c(NC(=O)C2(C)CCN2C(=O)Cc2ccccc2)c1 (centres undefined) | 19.2% (inactive) |
| Cc1ccc(S(=O)(=O)n2nc(OC(=O)C(C)(C)C)cc2N)cc1 | -4.07% (inactive) |
| CCOc1ccc(C(=O)Nc2nccs2)cc1[N+](=O)[O-] | 2.71% (inactive) |
| COc1ccccc1CNC(=O)CCCN1C(=O)NC2(CCCC2)C1=O | -13.5% (inactive) |
| Cc1c(Cl)cccc1NC(=O)NCCCN1CCCC1=O | -2.4% (inactive) |
| O=C(N/N=C/c1ccc(O)cc1)/C(=C/c1ccc([N+](=O)[O-])cc1)NC(=O)c1ccccc1 | -52.3% (active) |
| O=C(CN1CCc2cc3c(cc2C1)OCCCO3)Nc1ccccc1 | -19.3% (inactive) |
| Cc1ccccc1-c1csc(C(O)c2cccc(Cl)c2)n1 (centres undefined) | -14.8% (inactive) |
| CCCCc1nc2ccc(F)cc2cc1C | 20.6% (inactive) |
| O=C(N/N=C/c1cc(Br)c(O)c([N+](=O)[O-])c1)C(O)(c1ccccc1)c1ccccc1 | -10.9% (inactive) |
| COC(=O)[C@]12CCCCC=C1N(CCC1=CCCCC1)C(=O)[C@H](CC(=O)NCC1CCCCC1)C2 | 25.3% (inactive) |
| CC1(C(=O)NS(=O)(=O)c2ccccc2)CCN1C(=O)Cc1ccc(-c2ccccc2)cc1 (centres undefined) | -7.77% (inactive) |
| CCOc1ccc2[nH]c(=O)c(CN(CCCO)C(C)=O)cc2c1 | 3.99% (inactive) |
| CC1(C(=O)NCc2ccccc2)CSCC(=O)N1CCCN1CCOCC1 (centres undefined) | 2.3% (inactive) |
| O=C1C(Sc2cccc(F)c2)=C[C@@]2(O)CC[C@@H](O)[C@]1(Sc1cccc(F)c1)[C@H]2O | 4.49% (inactive) |
| CC(=O)Nc1cncc(-c2ccccc2CO)n1 | 10.6% (inactive) |
| CSc1ccc(CN2CCC2(C)C(=O)Nc2ccc(C)c(O)c2)cc1 (centres undefined) | 51.8% (inactive) |
| C[C@H](NC(=O)CC[C@H]1O[C@@H](n2ccc(=O)[nH]c2=O)[C@H](O)[C@@H]1O)c1cccc2ccccc12 | -12.4% (inactive) |
| COc1cccc(-c2nc(CS(=O)CC(=O)NCc3ccc(F)cc3)c(C)o2)c1 (centres undefined) | -12.9% (inactive) |
| Cc1cc2cc3c(cc2nc1SCC(=O)Nc1c(C)cccc1C)CCC3 | -74.6% (active) |
| c1ccc(-c2cnc(CN3CCN(c4ccccc4)CC3)o2)cc1 | -58.1% (active) |
| COc1cc(C(O)c2nc(-c3cccc(C(=O)O)c3)cs2)ccc1F (centres undefined) | 5.94% (inactive) |
| COc1cccc(CNC(=O)CCC2CCCN(Cc3ccc(OC(F)F)cc3)C2)c1 (centres undefined) | -23.3% (inactive) |

| SMILES | max response, negative = inhibition |
| --- | --- |
| S=C(NCCc1ccccc1)N1CCn2cccc2C1c1ccncc1 (centres undefined) | 6.2% (inactive) |
| CN(C)C(CNC(=O)c1cccc(S(=O)(=O)N2CCc3ccccc3C2)c1)c1ccccc1 (centres undefined) | -80.6% (active) |
| Cc1ccccc1CN1C(=O)CSCC1(C)C(=O)Nc1c(C)cccc1C (centres undefined) | 4.29% (inactive) |
| CC1CN(CCOc2ccccc2[N+](=O)[O-])CC(C)O1 (centres undefined) | -93.5% (active) |
| C[C@H](O)[C@@H]1C(=O)N2CCc3c([nH]c4ccccc34)[C@@H]2C[C@@H]1N(C)C(=O)Nc1ccc(F)cc1 | -19.9% (inactive) |
| C=CCn1c2c(c3ccccc31)CCC2 | -10.5% (inactive) |
| COC(=O)c1sc(NC(=S)NC(=O)c2ccc(C)cc2)nc1C | 2.14% (inactive) |
| O=C(NCc1ccc(F)cc1)c1cc(C2CCCCN2C(=O)c2ccccn2)on1 (centres undefined) | -10.1% (inactive) |
| COc1ccc(C(CNC(=O)c2cccnc2SC)N2CCOCC2)cc1 (centres undefined) | -18.5% (inactive) |
| Cc1ccc2c(c1)C1CN(C)CCC1N2C(=S)Nc1ccc(Cl)cc1Cl (centres undefined) | -8.46% (inactive) |
| CCOC(=O)N1CCN(CCC(=O)Nc2cc(OC)ccc2OC)CC1 | 2% (inactive) |
| CCN1C(=O)[C@H]2[C@@H](c3ccc(C(F)(F)F)cc3)N[C@]3(CCCN(Cc4ccc(Br)cc4)C3=O)[C@H]2C1=O | 2.39% (inactive) |
| CCC(=O)N1CCC(C)(C(=O)Nc2cc(OC)c(OC)c(OC)c2)C1 (centres undefined) | 16.4% (inactive) |
| CN(CC(=O)NC1CCN(Cc2ccccc2)CC1)S(=O)(=O)c1ccc(Cl)s1 | -58.6% (active) |
| CN(Cc1ccccc1)C(=O)[C@@H]1CCCN1C(=O)[C@@H]1CCCN1C(=O)c1c(F)cccc1F | -11.2% (inactive) |
| N#Cc1ccc(-c2nc3c(Cl)cc(C(F)(F)F)cn3c2Cc2ccccc2C(F)(F)F)cc1 | 8.9% (inactive) |
| O=c1ccc2c(-c3ccccc3S(=O)(=O)O)c3ccc(O)c(O)c3oc-2c1O | -93.3% (active) |
| O=C(CO/N=C/c1ccccc1OC(F)F)NC1CCCC1 | 8.59% (inactive) |
| COc1cc(C(O)c2nc(-c3cnn(C)c3)cs2)ccc1F (centres undefined) | -2.22% (inactive) |
| O=C(N/N=C/c1ccoc1)c1ccc(Cl)cc1Cl | 9.92% (inactive) |
| CCc1cc(-c2nnn(CCC3COCCO3)c2CC)ccc1-c1cn(Cc2ccc3ccccc3c2)nn1 (centres undefined) | -10.8% (inactive) |
| COCCN1C(=O)N[C@@H](CCc2ccccc2)[C@H](C(C)=O)[C@H]1C | 2.91% (inactive) |
| Clc1ccccc1Nc1nc(NCc2cccs2)nc2ccsc12 | 31.9% (inactive) |
| CCOC1=C2CN(S(=O)(=O)c3ccc(C)cc3)[C@H](c3cccs3)C[C@H]2[C@H]2C(=O)N(c3ccccc3)C(=O)[C@H]2C1 | -26.5% (inactive) |
| CCN(CC)CCN(C(=O)c1cccc([N+](=O)[O-])c1)c1nc2ccc(OC)cc2s1 | 8.97% (inactive) |
| Cc1ccc(-c2nc3ccc(Br)cn3c2Cc2ccccc2C(F)(F)F)cc1 | -15% (inactive) |
| CCc1nn(CCCN2CCN(c3cccc(Cl)c3)CC2)c(=O)n1CCOc1ccccc1 | -77.2% (active) and -89.6% (active) |
